DAX1 inh-1 = inhibitors of human orphan nuclear receptor DAX1 (NR0B1). HEK293 Gal4-DAX1 luciferase reporter, luminescence. inhibition, % at 6.75 µM. P51843. hit rate 0.99% among 340,000. AID 504766;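 active = inhibition above the mean over all tested compounds plus 3 SD, cut at about 4.2% in these data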;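 note: 0% = DAX1-transfected cells with DMSO and 100% = empty-vector control cells with DMSO; inhibition shows as a rise in luminescence from relieved DAX1 repression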
Target sequence (P51843 207-470 limits assumed): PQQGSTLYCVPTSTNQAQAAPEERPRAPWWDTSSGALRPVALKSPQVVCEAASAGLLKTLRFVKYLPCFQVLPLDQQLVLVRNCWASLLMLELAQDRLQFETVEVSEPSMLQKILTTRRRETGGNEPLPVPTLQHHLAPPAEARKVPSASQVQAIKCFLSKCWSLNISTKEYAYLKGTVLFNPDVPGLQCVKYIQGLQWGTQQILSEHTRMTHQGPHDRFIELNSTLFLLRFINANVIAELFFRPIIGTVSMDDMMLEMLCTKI
AHR act = human AHR activation; AHR-responsive luciferase reporter cells, luminescence; activation, % at 5 µM; hit rate 2.5% among 320,000; AID 2796; in the data active = activation above about 47%;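 note: 0% = vehicle wells and 100% = reference agonist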
DAX1 inh-2 = DAX1 (NR0B1) inhibition, primary screen; HEK293T StAR-luciferase reporter, SF-1/DAX-1 repression relief; hit rate 1.1% among 370,000; AID 652010; inhibition, % at 6.8 µM;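 active = inhibition above the mean over all tested compounds plus 3 SD, cut at about 3.6% in these data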;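 note: 0% = DAX-1 cells with DMSO and 100% = cells lacking DAX-1 with DMSO; higher inhibition means more luminescence from relief of DAX-1 repression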
hcDAF12 agonist = H. contortus DAF-12 activation, primary screen; AID 652067; activation, % at 6.8 µM; HEK293 hcDAF-12 lit1-tk-luc reporter, luminescence; 0% DMSO, 100% Δ7-dafachronic acid; hit rate 1.4% among 370,000;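 active = activation above the mean of all tested compounds plus 3 SD, cut at about 5.5% in these data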;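 note: 100% = response to 3 µM Δ7-dafachronic acid high control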
ssDAF12 agonist = activates DAF-12 receptor from parasite S. stercoralis. hit rate 1% among 370,000. HEK293 ssDAF-12/GRIP1 lit1-tk-luc reporter, luminescence; % of 3 µM dafachronic acid response. AID 652126. activation, % at 6.8 µM;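 active = activation above the mean over all tested compounds plus 3 SD, cut at about 0.9% in these data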;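 note: 0% = DMSO-only wells and 100% = 3 µM delta7-dafachronic acid wells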
hgDAF12 agonist = hgDAF-12 agonism, primary luciferase screen | HEK293 GAL4-hgDAF12 UAS-luciferase reporter, agonist luminescence; normalized to butyrate control | activation, % at 6.8 µM | hit rate 1.8% among 370,000;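 active = activation above a cutoff set at the mean of all screened compounds plus 3 SD, cut at about 10% in these data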;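 note: 0% = DMSO wells and 100% = sodium butyrate wells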
Numbers without * were called inactive. Shown are actives, neighbours in structure and some others; about 5.7% of the full set was active somewhere.

How did COc1ccc(-c2ccn(-c3cccc(F)n3)n2)cc1 do in these assays?
DAX1 inh-1: 1; DAX1 inh-2: 1; hcDAF12 agonist: 2; ssDAF12 agonist: -1; hgDAF12 agonist: 8

Results for CC(/C=N/NC(=O)Cn1cnc2ccccc21)=C\c1ccccc1 ?
DAX1 inh-1: -1; AHR act: -6; DAX1 inh-2: 0; hcDAF12 agonist: -3; ssDAF12 agonist: 8.4*; hgDAF12 agonist: -3

What do the screens show for `COc1ccc2[nH]cc(/C=C/C(=O)c3ccccc3)c2c1`?
DAX1 inh-1: 4; AHR act: 6; DAX1 inh-2: 1; hcDAF12 agonist: 5; ssDAF12 agonist: 0; hgDAF12 agonist: 11*

How did O=C(CSC1=Nc2ccccc2C2CC=NN12)NCc1ccco1 (centres undefined) do in these assays?
DAX1 inh-1: -1; AHR act: 66*; DAX1 inh-2: -2; hcDAF12 agonist: 0; ssDAF12 agonist: 0; hgDAF12 agonist: 2

What do the screens show for `CCN(C(=O)CSc1nnc(-c2c[nH]c3ccccc23)n1C1CC1)C1CCS(=O)(=O)C1` (centres undefined)?
DAX1 inh-1: 1; AHR act: 14; DAX1 inh-2: 0; hcDAF12 agonist: 2; ssDAF12 agonist: -1; hgDAF12 agonist: 2

What do the screens show for `c1cncc(-c2nnc(SCc3nc4ccccc4[nH]3)o2)c1`?
DAX1 inh-1: -2; AHR act: 73*; DAX1 inh-2: -1; hcDAF12 agonist: -2; ssDAF12 agonist: -2; hgDAF12 agonist: -10

What do the screens show for `CCC(=O)Nc1c(-c2ccc(Cl)cc2)c(=O)c2ccccc2n1C`?
DAX1 inh-1: 1; DAX1 inh-2: 0; hcDAF12 agonist: 0; ssDAF12 agonist: -1; hgDAF12 agonist: 1

Results for CC(C)NS(=O)(=O)c1ccc(N2C(=O)c3ccccc3C2=O)cc1 ?
DAX1 inh-1: 1; AHR act: -3; DAX1 inh-2: -1; hcDAF12 agonist: 1; ssDAF12 agonist: -1; hgDAF12 agonist: 0

What do the screens show for `COc1ccc(-c2cn3cccc(C)c3n2)cc1Br`?
DAX1 inh-1: 3; AHR act: 12; DAX1 inh-2: 2; hcDAF12 agonist: 3; ssDAF12 agonist: 0; hgDAF12 agonist: 8

Results for Cc1cnc2cc(Cl)c(Cl)cc2n1 ?
DAX1 inh-1: 0; AHR act: 0; DAX1 inh-2: 0; hcDAF12 agonist: -1; ssDAF12 agonist: -1; hgDAF12 agonist: 0

What do the screens show for `Cn1cc(NC(=O)OCc2ccc(Cl)cc2)c(C(F)(F)F)n1`?
DAX1 inh-1: 1; AHR act: -1; DAX1 inh-2: 3.7*; hcDAF12 agonist: 1; ssDAF12 agonist: 0; hgDAF12 agonist: 2

What do the screens show for `O=C(COC(=O)c1ccc(F)cc1F)Nc1cccc(S(=O)(=O)N2CCOCC2)c1`?
DAX1 inh-1: -1; DAX1 inh-2: 3.6*; hcDAF12 agonist: -2; ssDAF12 agonist: -1; hgDAF12 agonist: 2

How did COC(=O)c1[nH]c2ccc(Br)cc2c1NC(=O)CN1CCN(C2CCCCC2)CC1 do in these assays?
DAX1 inh-1: -2; AHR act: 5; DAX1 inh-2: -1; hcDAF12 agonist: -1; ssDAF12 agonist: -1; hgDAF12 agonist: -3

What do the screens show for `COc1cccc(/C=N/n2c(SC)nnc2-c2ccccc2)c1O`?
DAX1 inh-1: 4.6*; AHR act: 12; DAX1 inh-2: -1; hcDAF12 agonist: 1; ssDAF12 agonist: -1; hgDAF12 agonist: -1

Results for COc1cc(C(=O)Nc2nnc(CC(=O)NCc3ccccc3)s2)cc(OC)c1OC ?
DAX1 inh-1: 4.2*; AHR act: 8; DAX1 inh-2: 2; hcDAF12 agonist: -1; ssDAF12 agonist: -1; hgDAF12 agonist: -2

How did C/C(=N\NC(=O)c1ccc(C)cc1)c1c(C)[nH]n(-c2ccccc2)c1=O do in these assays?
DAX1 inh-1: 1; DAX1 inh-2: 0; hcDAF12 agonist: 1; ssDAF12 agonist: 0; hgDAF12 agonist: 5

What do the screens show for `CN(C)CCCNC(=O)c1ccc(-c2cc(O)c3ncccc3c2)cc1`?
DAX1 inh-1: 0; AHR act: 0; DAX1 inh-2: 0; hcDAF12 agonist: 1; ssDAF12 agonist: 0; hgDAF12 agonist: -2

How did COC(=O)c1c(NC(=O)c2cccnc2)sc(C)c1C do in these assays?
DAX1 inh-1: 0; AHR act: 71*

What do the screens show for `CCOC(=O)/C=C1/N(C)c2ccccc2C1(C)C`?
DAX1 inh-1: 6.1*; AHR act: -1; DAX1 inh-2: 1; hcDAF12 agonist: -1; ssDAF12 agonist: -1; hgDAF12 agonist: 0

Results for Cc1cccc(NC(=S)NC(=O)/C=C/c2ccccc2)n1 ?
DAX1 inh-1: 4.3*; AHR act: 9; DAX1 inh-2: 1; hcDAF12 agonist: 2; ssDAF12 agonist: -1; hgDAF12 agonist: 6

What do the screens show for `O=C(COc1ccccc1/C=C1/NC(=O)NC1=O)Nc1ccccc1`?
DAX1 inh-1: -1; AHR act: 36; DAX1 inh-2: 0; hcDAF12 agonist: -1; ssDAF12 agonist: -2; hgDAF12 agonist: 0

How did Cc1cc(C)[n+]2[nH]c(N)c(N=Nc3ccccc3)c2n1 do in these assays?
DAX1 inh-1: 1; AHR act: 70*; DAX1 inh-2: 0; hcDAF12 agonist: -2; ssDAF12 agonist: 0; hgDAF12 agonist: 2

How did O=C(CSc1ccccc1)Nc1cc(S(=O)(=O)N2CCOCC2)ccc1N1CCOCC1 do in these assays?
DAX1 inh-1: 4.3*; AHR act: 2; DAX1 inh-2: 0; hcDAF12 agonist: 1; ssDAF12 agonist: -1; hgDAF12 agonist: 4

What do the screens show for `C/C(=N\NC(=O)c1ccc(Cn2cc(Br)cn2)o1)c1ccc(NC(=O)c2ccoc2C)cc1`?
DAX1 inh-1: 0; DAX1 inh-2: 4.4*; hcDAF12 agonist: 2; ssDAF12 agonist: 0; hgDAF12 agonist: 9

Results for Cc1cccc(C(=O)Nc2ccccc2SCC(=O)Nc2ccc(C)c(Cl)c2)c1 ?
DAX1 inh-1: 1; AHR act: 5; DAX1 inh-2: 0; hcDAF12 agonist: 6.5*; ssDAF12 agonist: 0; hgDAF12 agonist: 5

What do the screens show for `CC(=O)Nc1nc(C)c(CCCOc2ccc([N+](=O)[O-])cc2)c(=O)[nH]1`?
DAX1 inh-1: 1; AHR act: 1; DAX1 inh-2: 0; hcDAF12 agonist: -1; ssDAF12 agonist: 0; hgDAF12 agonist: 1

Results for COc1cc(/C=N/NC(=O)CSc2n[nH]c(=O)[nH]c2=O)cc(OC)c1O ?
DAX1 inh-1: -1; AHR act: 1; DAX1 inh-2: 2; hcDAF12 agonist: -1; ssDAF12 agonist: -1; hgDAF12 agonist: 3

From PubChem BioAssay
